USP17 inh – human USP17-like deubiquitinase inhibition; A8MUK1; inhibition, % at 50 µM; AID 1645855; 47,000 tested, 6.5% active; purified USP17, Ub-rhodamine cleavage fluorescence, 3 h
USP28 block – inhibitors of human USP28 deubiquitinase | 47,000 tested, 3% active | inhibition, % at 25 µM | Q96RU2 | purified USP28, Ub-rhodamine cleavage fluorescence, 30 min
USP30 inh – human USP30 deubiquitinase inhibition; Q70CQ3; inhibition, % at 25 µM; 47,000 tested, 5.3% active; AID 1645860; purified USP30, Ub-rhodamine cleavage fluorescence
Target sequence (Q70CQ3 whole entry, looked up): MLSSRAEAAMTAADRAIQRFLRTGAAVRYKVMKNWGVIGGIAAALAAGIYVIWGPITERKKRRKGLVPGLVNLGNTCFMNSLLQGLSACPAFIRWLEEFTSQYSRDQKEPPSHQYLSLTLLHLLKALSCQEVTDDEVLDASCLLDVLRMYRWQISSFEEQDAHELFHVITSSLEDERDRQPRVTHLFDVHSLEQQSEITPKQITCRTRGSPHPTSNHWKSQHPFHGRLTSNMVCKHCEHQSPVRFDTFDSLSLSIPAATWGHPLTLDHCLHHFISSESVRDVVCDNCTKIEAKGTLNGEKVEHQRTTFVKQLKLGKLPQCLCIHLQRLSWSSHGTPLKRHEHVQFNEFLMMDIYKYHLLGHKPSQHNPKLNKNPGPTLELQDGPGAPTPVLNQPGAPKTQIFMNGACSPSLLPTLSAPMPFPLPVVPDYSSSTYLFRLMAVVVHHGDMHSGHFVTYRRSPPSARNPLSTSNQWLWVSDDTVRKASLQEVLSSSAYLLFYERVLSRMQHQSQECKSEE
USP8 block – human USP8 deubiquitinase inhibition; P40818; purified USP8, Ub-rhodamine cleavage fluorescence, 30 min; inhibition, % at 20 µM; 47,000 tested, 4.2% active
USP10 inh – inhibitors of human USP10 deubiquitinase | inhibition, % at 20 µM | Q14694 | AID 1645856 | 47,000 tested, 1.1% active | purified USP10, Ub-rhodamine fluorescence, 60 min
Hits are given with their value; . = inactive; / = no result shown. Most compounds without a hit are left out; they make up all but 13% or so of the library. Rule as the data show it: active = inhibition above about 30%; inactive = the rest.

SMILES | USP17 inh | USP28 block | USP30 inh | USP8 block | USP10 inh
COc1ccc(OC)c(CCNC(=O)c2cccc(N3C(=O)CCS3(=O)=O)c2)c1 | . | . | . | . | .
COc1cn(CC(=O)Nc2cccc(C)c2C)c(CSc2ccccc2)cc1=O | . | . | . | . | .
Cc1noc(C2CN(Cc3cccc(C#N)c3)Cc3ccnn3C2)n1 (stereo not drawn) | . | . | . | . | .
COc1ccc(Nc2cc(C(=O)NCCCN(CC(C)C)CC(C)C)c3ccccc3n2)cc1 | . | . | . | . | .
O=C(Nc1cc(Cl)ccc1-n1cncn1)c1ccc(-n2cccn2)cc1 | . | . | . | . | .
O=C(COc1ccc(F)cc1Cl)NCCCn1ccc2ccccc21 | . | . | . | . | .
Cc1ccc(NC(=O)CSc2nnc(-c3n[nH]c4c3CCC4)n2N)cc1C | . | . | . | . | 36
Cc1nc2ccccc2c2oc(C(=O)Nc3ccc4c(c3)OCCO4)cc12 | . | . | . | 52 | .
CC1CCN(c2cc(-n3cnc(C(=O)N4CCCCC4)c3)ncn2)CC1 | . | 51 | . | . | .
CCC(C)NC(=O)c1c(O)c2cccc3c2n(c1=O)CC3 (stereo not drawn) | . | . | . | 53 | .
Cc1cc(C)n(-c2ccc(C(=O)Nc3nc4c(s3)CN(C)CC4)cc2)n1 | . | . | . | . | .
COc1ccc(-c2cc3nc([C@H](C)NC(=O)COc4cccc(F)c4)nn3cn2)cc1 | . | . | . | . | .
COc1ccc(NC(=O)Nc2ccc3nc4n(c(=O)c3c2)CCCC4)cc1OC | . | 31.4 | . | . | .
CS(=O)(=O)c1ccc(Cl)c(NC(=O)COC(=O)c2ccc3[nH]c4c(c3c2)CCCC4)c1 | / | . | 35 | . | .
O=C(NC1CCN(Cc2ccccc2)CC1)c1ccc(Cn2c(=O)[nH]c3ccccc3c2=O)cc1 | . | . | . | . | .
O=C(c1cnc(N2CCN(c3ncccn3)CC2)c2ccccc12)N1CCN(Cc2ccc3c(c2)OCO3)CC1 | . | . | . | . | .
COc1ccccc1Cc1nc(-c2cn(Cc3ccccc3)nn2)no1 | . | . | . | . | .
CC(C)c1cc(C2CCCN2C(=O)c2cc(C3CCCCC3)no2)on1 (stereo not drawn) | . | . | . | . | .
COC(=O)c1ccc(NC(=O)CCc2nnc3ccc(N4CCOCC4)nn23)cc1 | 31 | . | . | . | .
O=C(C1CCCC1)N1CCC(c2nc3c(nnn3Cc3c(F)cccc3Cl)c(=O)[nH]2)CC1 | . | . | . | . | .
COc1ccc(S(=O)(=O)NCCSc2ccccc2)cc1Br | . | . | 37 | . | .
Cc1ccc2nc(NC(=O)C3CCCN3S(=O)(=O)c3ccc4c(c3)OCCO4)sc2c1 (stereo not drawn) | . | 53.4 | . | . | .
O=C(Nc1nccnc1C(=O)NCc1ccccn1)c1ccccc1 | . | . | . | 38 | .
Cc1ccc(C2CC(c3ccc(F)cc3)n3ncnc3N2C(=O)C2CC2)cc1 (stereo not drawn) | . | . | . | . | .
C=C(NC(=O)C(=C)NC(=O)c1csc(C2=N[C@@H]3c4csc(n4)[C@H]4NC(=O)c5csc(n5)[C@H]([C@](C)(O)[C@@H](C)O)NC(=O)[C@H]5CSC(=N5)/C(=C/C)NC(=O)C([C@@H](C)O)NC(=O)c5csc(n5)C3(CC2)NC(=O)[C@H](C)NC(=O)C(=C)NC(=O)[C@H](C)NC(=O)C([C@@H](C)CC)N[C@@H]2C=Cc3c(C(C)O)cc(nc3[C@H]2O)C(=O)OC4C)n1)C(N)=O (stereo partly drawn) | 54 | . | . | . | .
SMILES | USP17 inh | USP28 block | USP30 inh | USP8 block | USP10 inh
O=C(Nc1ccncc1)c1ccc(COc2ccccc2Br)cc1 | . | . | . | . | .
Cc1c(CC(=O)N2CCN(c3ccccc3)CC2)c(=O)oc2c(C)c(O)ccc12 | . | . | . | 31 | .
Cc1cccc(C(=O)N2CCc3cc(-c4nc(NC(=O)CN5CCCC5)sc4C)ccc32)c1 | 45 | . | . | . | .
CCOC(=O)c1cn(C2CC2)c2cc(N3CCNCC3)c([N+](=O)[O-])cc2c1=O | . | 36 | 58 | . | .
COc1ccc(NS(=O)(=O)c2ccc(N3CCCC3)c(NC(=O)/C=C/c3ccccc3)c2)cc1 | 36 | . | . | . | .
O=C(CCCn1c(=O)[nH]c2cc(Cl)ccc2c1=O)N1CCc2ccccc2C1 | 55 | . | . | 69 | .
CC(CNC(=O)c1cnn2c3c(cnc12)CCCC3)c1ccccc1 (stereo not drawn) | . | . | 31 | . | .
CC1CCCN(C(=O)c2ccc(C(C)C)cc2)C1 (stereo not drawn) | . | . | . | . | .
Fc1ccc2nc(CN3CCCCC3)cn2c1 | . | / | / | . | .
CC(=O)Nc1ccc(Oc2cccnc2)nc1 | . | . | . | . | .
O=C(Nc1ncc2c(n1)-c1ccccc1CC2)C1CC1 | 56 | . | . | . | .
Cc1nc(C(C)C)ncc1C(=O)N1CCC2(CC=CCOC2)CC1 | / | . | . | . | .
COc1cc2c(cc1OC)C(c1cccs1)N(CC(=O)Nc1cc(C)on1)CC2 (stereo not drawn) | . | . | . | . | .

Compound activity deposited in PubChem by Buhrlage Lab, Dana-Farber Cancer Institute and Novartis Institutes for BioMedical Research (Cambridge, Mass).
